# Laboratory results taken from PubChem BioAssay (Tox21).
# Several values for one entry are separate records, joined by “and”; a condition that tells them apart may be missing. Equal entries are not always repeated. Results filed as inconclusive are left out. A number with no mark means an inactive call. Activity calls are given as the source filed them. The call rests on the fitted dose curve; in most records, active means well fitted cell-killing curve with a large enough effect in the repeat runs; inconclusive means weak or mixed curves, or effect the other way; inactive means no such curve, though single readings can be large or run the other way.
# Experiment: qHTS assay to identify small molecule antagonists of the progesterone receptor (PR) signaling pathway - cell viability counter screen (AID 1346798); further: nearly all actives have a fitted effect of over 50% in size
# Conditions: PR-UAS-bla HEK293T viability, CellTiter-Glo luminescence, 16 h; series mostly up to 42.5 µM; activity change, negative = cytotoxicity: at the top concentration
# Description: National Center for Advancing Translational Sciences [NCATS]
# NIH Chemical Genomics Center [NCGC]
# U.S. Environmental Protection Agency [EPA]
# National Institutes of Environmental Health Sciences [NIEHS]
# National Toxicology Program [NTP]
# U.S. Food and Drug Administration [FDA]
# Progesterone receptor (PR), a nuclear hormone receptor, plays an important role in development, metabolic homeostasis and reproduction. It is activated by the steroid hormone progesterone. Endocrine disrupting chemicals (EDCs) and their interactions with steroid hormone receptors like PR causes disruption of normal endocrine function. To identify the compounds that inhibit PR signaling, a PR-UAS-bla GripTite cell line i.e. PR-UAS-bla HEK293T (Invitrogen, Carlsbad, CA, USA) containing a beta-lactamase reporter gene under the control of an UAS response element was used to screen Tox21 10K compound library. The cytotoxicity of the Tox21 compound library against the PR-bla cell line was tested in parallel by measuring the cell viability using CellTiter-Glo assay in the same wells.
# Tox21 Assay Protocol Summary:
# PR-UAS-bla HEK293T cells were dispensed at 3,000 cells/4 uL of assay medium containing 2% charcoal stripped FBS per well into black wall/clear-bottom 1536-well plates using a Multidrop Combi (ThermoFisher Scientific, Waltham, MA) dispenser. After the assay plates were incubated at a 37C and 5% CO2 for 4 hr, 23 nL of compounds dissolved in DMSO, positive controls or DMSO only was transferred to the assay plate by a Pintool station (Kalypsys, San Diego, CA), followed by addition of 1 uL of R5020 in assay medium using a Flying Reagent Dispenser (FRD, Aurora Discovery, San Diego, CA). The plates were incubated at 37C and 5% CO2 for 16 hr. Then 1 uL of LiveBLAzer B/G FRET substrate was added using a Flying Reagent Dispenser, the plates were incubated at room temperature for 2 hours, and fluorescence intensity was measured by an Envision plate reader (PerkinElmer, Shelton, CT). For cell viability readout that measures cytotoxicity, 4 uL/well of CellTiter-Glo reagent was added into the assay plates using a FRD. After 30 min incubation at room temperature, the luminescence intensity in the plates was measured using a ViewLux (PerkinElmer) plate reader.
# On the % scale 0 is the no-effect control and ±100 the full control effect; potency means the concentration at half of the fitted maximal effect.
Structure (SMILES),"activity change, negative = cytotoxicity",Potency
O=C(O)Cc1ccc(CCNS(=O)(=O)c2ccc(Cl)cc2)cc1,0.149%,–
NS(=O)(=O)c1ccccc1Cl,-0.633% [at 92.4 µM],–
CC(C)CNCC(C)C,7.78% [at 92.4 µM],–
COC(=O)NN,-1.77% [at 92.4 µM],–
NS(=O)(=O)c1cc(C(=O)NN2C[C@H]3[C@H]4CCC(C4)[C@H]3C2)ccc1Cl,-8.64%,–
C=C[Si](OC(=C)C)(OC(=C)C)OC(=C)C,-2.55% [at 92.4 µM],–
COc1c(N2C[C@@H]3CCCN[C@@H]3C2)c(F)cc2c(=O)c(C(=O)O)cn(C3CC3)c12,19.5%,–
CCCCCCCCCCCCCC=O,2% [at 8.39 µM],–
CCOC(=O)CCC(C)=O,7.58% [at 92.4 µM],–
CC(C)(C)NCCNC(C)(C)C,–,864 nM (active)
CCCCCCCCS(=O)(=O)Cl,15.6% [at 92.4 µM],–
CC(C)NCC(O)c1ccc(NS(C)(=O)=O)cc1 (stereo not given),20.6% [at 92.4 µM],–
Cn1c(N)c(N=O)c(=O)n(C)c1=O,-8.65% [at 92.4 µM],–
O=C(O)c1ccccc1OP(=O)(O)O,0.443%,–
COc1ccc(CCN(C)CCCC(C#N)(c2cc(OC)c(OC)c(OC)c2)C(C)C)cc1OC (stereo not given),-9.19%,–
CCCN1CCCC[C@H]1C(=O)Nc1c(C)cccc1C,1.21%,–
CCN(Cc1ccncc1)C(=O)C(CO)c1ccccc1 (stereo not given),0.0804%,–
CCOC(=O)c1c(C)n(C)c2ccc(O)cc12,-3.28%,–
NS(=O)(=O)c1cc(C(=O)O)cc(N2CCCC2)c1Oc1ccccc1,-17.1%,–
C[C@H](NC(CCc1ccccc1)C(=O)O)C(=O)N1CCC[C@H]1C(=O)O (stereo not given in full),2.55%,–

Structure (SMILES),"activity change, negative = cytotoxicity",Potency
COC(C)(C)CCCC(C)CC=O (stereo not given),-0.266% [at 92.4 µM],–
COC(=O)[C@@H](N)Cc1ccc(O)c(O)c1,4.47%,–
COC(=O)C1=C(C)NC(C)=C(C(=O)OC)C1c1ccccc1[N+](=O)[O-],–,inactive
C[C@](N)(Cc1ccc(O)cc1)C(=O)O,2.75% [at 8.39 µM],–
C/C=C(\C)C#N,-1.26% [at 92.4 µM],–
O=C1CCCN1C1CCCCC1,-33.7% [at 92.4 µM],–
COCCc1ccc(OCC(O)CNC(C)C)cc1 (stereo not given),–,inactive
CCCCCCCCCCCCCCCCC,2.17% [at 92.4 µM],–
C1OCOCO1,-0.22% [at 92.4 µM],–
CCCCC/C=C\CCC=O,-3.33% [at 92.4 µM],–
O=C[C@H](O)[C@@H](O)[C@H](O)[C@H](O)CO,10.6% [at 92.4 µM],–
N[C@H](C(=O)O)c1ccc(O)cc1,3.27% [at 18.9 µM],–
Cc1[nH]c(=O)c(C#N)cc1-c1ccc2nccn2c1,-6.11%,–
COc1nc(N)nc2c1ncn2[C@@H]1O[C@H](CO)[C@@H](O)[C@@H]1O,-4.21%,–
CN(C)CCCN1c2ccccc2CCc2ccc(Cl)cc21,–,34.4 µM (active) and 29.8 µM (active)
ClC(Cl)(Br)Br,8.69% [at 92.4 µM],–
NC(=O)COCCN1CCN(C(c2ccccc2)c2ccc(Cl)cc2)CC1 (stereo not given),-1.94%,–
CC(C)NCCCC1(C(N)=O)c2ccccc2-c2ccccc21,3.45%,–
CCOC(=O)c1ccc(C)cc1,3.56% [at 92.4 µM],–
CO/N=C(/C(=O)N[C@@H]1C(=O)N2C(C(=O)OCOC(=O)C(C)(C)C)=C(C)CS[C@H]12)c1csc(N)n1,4.95%,–
